Source: PubChem BioAssay (EPA / NIEHS)
Records with an inconclusive call do not appear. The source made the active and inactive calls. The calls were made as follows, unless noted: active = hit-call score of the fitted dose curve at least 0.9, where 1 is the maximum; inconclusive = response in the unintended direction; inactive = score below 0.9.

Columns and labels:
[1] = tested on: Sodium/Iodide Symporter (NIS), SLC5A5 (gene 6528); experiment: CPHEA_Stoker_NIS_Inhibition_RAIU: CPHEA's Radioactive Iodide Uptake (RAIU) Assay for Sodium/Iodide Symporter (NIS) Inhibition, Stoker and Laws Labs (AID 2283841)
In short: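 Iodide uptake through human NIS is measured in an engineered HEK293T line. Cells take up 125I (329pM final) for 2 hours at room temperature alongside chemicals at 0.001–100uM. Retained radioactivity is counted, and the signal is expressed against DMSO controls.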

[2] = CPHEA_Stoker_NIS_Cytotoxicity: Cytotoxicity Assessment for CPHEA's Radioactive Iodide Uptake (RAIU) Assay for Sodium/Iodide Symporter (NIS) Inhibition, Stoker and Laws Labs (AID 2283897);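 as to AC50: active means loss of ATP signal versus DMSO meaning cytotoxicity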
In short: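 ATP luminescence (Cell Titer Glo) measured viability, with loss of signal normalized to DMSO controls. Cells: hNIS-HEK293T-EPA, seeded 40 hours prior. Dosing: 0.001–100uM, 2 hours, room temperature, uptake buffer pH 7.4.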

[3] = tested on: frog Estrogen Receptor (ER), gene 398734; experiment: ATG_frER1_XSP2: Attagene TRANS-FACTORIAL Multi-Species (XSP2) HepG2 Assay for frog Estrogen Receptor (ER) (AID 2283821);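 also: hits raise reporter mRNA above DMSO baseline so potency means agonist or activator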
In short: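 HepG2, transient MRTU transfection, chimeric NR-GAL4/UAS reporters; 24 h compound exposure, 24-well. Readout: reporter mRNA via RT-PCR + capillary electrophoresis, fluorescence. Positive fit vs DMSO baseline.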

[4] = tested on: zebrafish Estrogen Receptor (ER2b), gene 317733; experiment: ATG_zfER2b_XSP2: Attagene TRANS-FACTORIAL Multi-Species (XSP2) HepG2 Assay for zebrafish Estrogen Receptor (ER2b) (AID 2283823);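 also: fitted upward as reporter gain over DMSO so potency reflects activation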
In short: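 Transfect HepG2 with GAL4-UAS reporter constructs; dose chemicals, 24 h; isolate RNA, RT-PCR, FAM-label, HpaI digest; capillary electrophoresis. Gain-of-signal vs DMSO.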

[5] = tested on: frog Estrogen Receptor (ER2), gene 100174814; experiment: ATG_frER2_XSP2: Attagene TRANS-FACTORIAL Multi-Species (XSP2) HepG2 Assay for frog Estrogen Receptor (ER2) (AID 2283828)
In short: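 Human liver HepG2, transient MRTU transfection (TRANS format, exogenous NR–Gal4). 24 h cpd exposure. Total RNA → RT → PCR → FAM label → HpaI cut → CE. Positive direction vs DMSO.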

[6] = target: Peroxisome proliferator-activated receptor gamma (Homo sapiens) (UniProt P37231); experiment: ATG_hPPARg_XSP2: Attagene TRANS-FACTORIAL Multi-Species (XSP2) HepG2 Assay for human Peroxisome Proliferator-activated Receptor gamma (PPARg) (AID 2283829);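 also: actives raise reporter mRNA above DMSO so AC50 reflects PPARg activation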
In short: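 Transient MRTU transfection, HepG2; TRANS format (exogenous NR-Gal4 chimeras). 24 h chemical exposure with 3 nM 6-alpha-fluorotestosterone and 1.5 nM norgestrel present. Readout: reporter mRNA via RT-PCR/CE fluorescence, up-direction vs DMSO.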

[7] = tested on: turtle Thyroid Hormone Receptor, alpha (TRa), gene 101949057; experiment: ATG_trTRa_XSP2: Attagene TRANS-FACTORIAL Multi-Species (XSP1) HepG2 Assay for turtle Thyroid Hormone Receptor, alpha (TRa) (AID 2283834);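 also: hits raise reporter mRNA over the DMSO baseline so AC50 marks activators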
In short: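 Readout: reporter mRNA induction, fluorescence after RT-PCR, HpaI digestion and capillary electrophoresis. Transiently transfected HepG2, exogenous NR-Gal4 chimera driving GAL4-UAS reporter, 24 h compound exposure. Activity fitted upward relative to DMSO baseline.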

[8] = ATG_M_61_XSP2: Attagene TRANS-FACTORIAL Multi-Species (XSP2) HepG2 Assay for M61 Transcription Factor (Internal Marker) (AID 2283835; active = hit-call score of the fitted dose curve at least 0.9, where 1 is the maximum; inactive = score below 0.9;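 also: reporter mRNA of an internal background marker read by RT-PCR and capillary electrophoresis; active means a rise in signal above the DMSO baseline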)
In short: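 HepG2 cells transiently transfected with multiple GAL4-UAS reporter units; 3 nM 6-alpha-fluorotestosterone and 1.5 nM norgestrel present to stimulate androgen receptor. After 24 h compound exposure, reporter mRNA measured by RT-PCR and capillary electrophoresis fluorescence, gain-of-signal versus DMSO baseline.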

[9] = target: zebrafish Thyroid Hormone Receptor beta (TRb), thrb (gene 30607) (UniProt Q9PVE4); experiment: ATG_zfTRb_XSP2: Attagene TRANS-FACTORIAL Multi-Species (XSP1) HepG2 Assay for zebrafish Thyroid Hormone Receptor beta (TRb) (AID 2283836)
In short: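 Human liver HepG2, transient MRTU transfection (NR-Gal4 chimeras, GAL4-UAS reporters); 24 h compound exposure; total RNA → oligo(dT) RT → PCR → 6-FAM label → HpaI cut → CE fluorescence. DMSO = negative control/baseline.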

[10] = target: human Thyroid hormone Receptor alpha (TRa), THRA (gene 7067) (UniProt P10827); experiment: ATG_hTRa_XSP2: Attagene TRANS-FACTORIAL Multi-Species (XSP2) HepG2 Assay for human Thyroid hormone Receptor alpha (TRa) (AID 2283838)
In short: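 HepG2 cells were transiently transfected with GAL4-UAS reporter units for chimeric human TRa-Gal4 and dosed for 24 hours, with 3 nM 6-alpha-fluorotestosterone and 1.5 nM norgestrel present. Reporter mRNA was quantified by RT-PCR, FAM labelling and capillary electrophoresis, with gain of signal fitted versus DMSO.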

[11] = target: frog Thyroid hormone Receptor alpha (TRa), thra-a (gene 397942) (UniProt P15204); experiment: ATG_frTRa_XSP2: Attagene TRANS-FACTORIAL Multi-Species (XSP2) HepG2 Assay for frog Thyroid hormone Receptor alpha (TRa) (AID 2283839)
In short: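 Read-out: fluorescent reporter-transcript fragments resolved by capillary electrophoresis after RT-PCR and HpaI cut. Human HepG2 liver cells carry a transfected frog TRα-Gal4 chimera driving a UAS reporter; 24 h exposure, DMSO baseline, positive-direction fit.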

[12] = target: human Thyroid hormone Receptor beta (TRb), THRB (gene 7068) (UniProt P10828); experiment: ATG_hTRb_XSP2: Attagene TRANS-FACTORIAL Multi-Species (XSP2) HepG2 Assay for human Thyroid hormone Receptor beta (TRb) (AID 2283840);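 also: actives raise reporter mRNA so potency reflects agonist-like gain of signal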
In short: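 Read-out: reporter mRNA induction (RT-PCR, 6-FAM labeling, capillary electrophoresis), gain-of-signal relative to DMSO baseline. Transiently transfected HepG2 TRANS multiplex (NR-Gal4 chimeras, GAL4-UAS reporters), 24 h chemical exposure; medium contained 3 nM 6-alpha-fluorotestosterone plus 1.5 nM norgestrel.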

human Thyroid hormone Receptor alpha (TRa), THRA (gene 7067), sequence (P10827 whole entry, looked up, the tested form may be a part): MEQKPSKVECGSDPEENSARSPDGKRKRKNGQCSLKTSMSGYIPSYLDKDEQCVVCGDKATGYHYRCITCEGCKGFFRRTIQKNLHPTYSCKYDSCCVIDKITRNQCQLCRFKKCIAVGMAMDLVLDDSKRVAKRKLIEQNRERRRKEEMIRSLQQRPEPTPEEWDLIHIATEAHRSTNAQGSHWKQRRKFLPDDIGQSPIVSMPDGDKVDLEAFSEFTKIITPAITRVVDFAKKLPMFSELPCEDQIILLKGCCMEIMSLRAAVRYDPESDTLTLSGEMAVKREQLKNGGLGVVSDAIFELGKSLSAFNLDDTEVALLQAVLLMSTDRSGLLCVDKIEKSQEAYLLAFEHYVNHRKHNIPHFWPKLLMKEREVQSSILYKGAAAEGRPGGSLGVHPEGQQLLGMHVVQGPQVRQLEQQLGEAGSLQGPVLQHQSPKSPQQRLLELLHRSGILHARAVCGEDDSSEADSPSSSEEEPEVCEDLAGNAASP
frog Thyroid hormone Receptor alpha (TRa), thra-a (gene 397942), sequence (P15204 whole entry, looked up, the tested form may be a part): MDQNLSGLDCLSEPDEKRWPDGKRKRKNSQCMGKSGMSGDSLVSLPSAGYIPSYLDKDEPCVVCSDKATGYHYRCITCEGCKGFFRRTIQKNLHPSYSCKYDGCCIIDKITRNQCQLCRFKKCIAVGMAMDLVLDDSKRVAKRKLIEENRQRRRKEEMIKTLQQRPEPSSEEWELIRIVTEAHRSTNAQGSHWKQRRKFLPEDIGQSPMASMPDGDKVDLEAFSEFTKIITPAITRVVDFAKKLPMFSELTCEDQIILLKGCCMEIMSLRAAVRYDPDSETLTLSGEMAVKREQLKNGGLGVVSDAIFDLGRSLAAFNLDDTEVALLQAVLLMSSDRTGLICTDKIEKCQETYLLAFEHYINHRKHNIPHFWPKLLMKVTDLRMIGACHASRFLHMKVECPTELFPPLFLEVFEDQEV
Peroxisome proliferator-activated receptor gamma (Homo sapiens), sequence (P37231 whole entry, looked up, the tested form may be a part): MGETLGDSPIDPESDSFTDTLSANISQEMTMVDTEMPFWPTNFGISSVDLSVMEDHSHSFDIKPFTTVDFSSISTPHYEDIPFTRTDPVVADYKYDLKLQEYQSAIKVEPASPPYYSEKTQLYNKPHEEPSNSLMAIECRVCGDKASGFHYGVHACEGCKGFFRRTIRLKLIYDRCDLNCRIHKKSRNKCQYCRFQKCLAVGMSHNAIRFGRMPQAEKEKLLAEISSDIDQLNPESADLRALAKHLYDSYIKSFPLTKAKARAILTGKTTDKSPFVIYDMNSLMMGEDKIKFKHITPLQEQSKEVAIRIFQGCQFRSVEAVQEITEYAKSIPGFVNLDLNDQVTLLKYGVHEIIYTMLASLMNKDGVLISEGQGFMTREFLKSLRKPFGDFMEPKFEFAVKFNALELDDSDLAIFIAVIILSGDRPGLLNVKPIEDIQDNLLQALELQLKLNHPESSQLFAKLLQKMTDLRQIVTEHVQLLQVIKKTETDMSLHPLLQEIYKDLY
human Thyroid hormone Receptor beta (TRb), THRB (gene 7068), sequence (P10828 whole entry, looked up, the tested form may be a part): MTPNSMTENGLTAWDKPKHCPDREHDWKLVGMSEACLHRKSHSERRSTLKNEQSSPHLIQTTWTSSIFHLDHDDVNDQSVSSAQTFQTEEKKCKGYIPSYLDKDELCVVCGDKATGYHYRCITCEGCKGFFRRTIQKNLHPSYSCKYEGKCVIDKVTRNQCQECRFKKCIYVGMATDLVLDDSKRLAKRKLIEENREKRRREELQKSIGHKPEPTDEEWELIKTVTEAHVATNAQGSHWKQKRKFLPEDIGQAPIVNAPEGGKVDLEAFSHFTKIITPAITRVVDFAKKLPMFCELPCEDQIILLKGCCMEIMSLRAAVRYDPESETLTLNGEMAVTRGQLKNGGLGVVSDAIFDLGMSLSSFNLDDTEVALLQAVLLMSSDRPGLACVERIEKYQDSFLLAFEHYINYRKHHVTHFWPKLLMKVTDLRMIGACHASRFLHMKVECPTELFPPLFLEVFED
zebrafish Thyroid Hormone Receptor beta (TRb), thrb (gene 30607), sequence (Q9PVE4 whole entry, looked up, the tested form may be a part): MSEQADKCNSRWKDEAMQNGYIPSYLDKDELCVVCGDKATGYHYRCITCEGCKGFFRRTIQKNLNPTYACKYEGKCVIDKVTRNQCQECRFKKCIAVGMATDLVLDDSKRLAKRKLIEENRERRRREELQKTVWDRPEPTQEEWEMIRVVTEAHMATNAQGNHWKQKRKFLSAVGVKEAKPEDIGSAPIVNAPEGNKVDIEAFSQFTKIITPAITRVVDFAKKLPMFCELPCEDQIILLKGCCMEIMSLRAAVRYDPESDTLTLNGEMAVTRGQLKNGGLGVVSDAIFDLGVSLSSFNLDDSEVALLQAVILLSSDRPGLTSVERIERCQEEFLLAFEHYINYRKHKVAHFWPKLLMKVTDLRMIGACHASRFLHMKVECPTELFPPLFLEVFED

Question: With O=S(=O)(OCC(F)(F)F)C(F)(F)C(F)(F)C(F)(F)C(F)(F)F as the compound, how does the outcome [1] read?
Answer: inactive

Question: Which outcome [1] does the source give for OCCCCC(F)(F)C(F)(F)C(F)(F)C(F)(F)F here?
Answer: inactive

Question: With OCC(O)CC(F)(F)C(F)(F)C(F)(F)C(F)(F)C(F)(F)C(F)(F)C(F)(F)C(F)(F)F (stereo not given) as the compound, how does the outcome [1] read?
Answer: inactive

Question: Which AC50 [1] does the source give for O=S(=O)(Cl)C(F)(F)C(F)(F)C(F)(F)C(F)(F)C(F)(F)C(F)(F)C(F)(F)C(F)(F)F here?
Answer: 16.9 µM (active)

Question: For C=CC(=O)OCC(F)(F)C(F)(F)C(F)(F)COC(=O)C=C, which outcome [1] is on record?
Answer: inactive

Question: What does the source list for CCCCCCCCCCCCCC[P+](CCCC)(CCCC)CCCC?
Answer: AC50 [1]: 9.92 µM (active); AC50 [2]: 15.9 µM (active)

Question: For CCN(CCO)S(=O)(=O)C(F)(F)C(F)(F)C(F)(F)C(F)(F)C(F)(F)C(F)(F)C(F)(F)C(F)(F)F, which outcome [1] is on record?
Answer: inactive

Question: For C=CC(=O)OCCC(F)(F)C(F)(F)C(F)(F)C(F)(F)F, which outcome [1] is on record?
Answer: inactive

Question: Which outcome [1] does the source give for O=C(O)CCC(F)(F)C(F)(F)C(F)(F)C(F)(F)C(F)(F)C(F)(F)C(F)(F)F here?
Answer: inactive

Question: With OCC(F)(F)C(F)(F)C(F)(F)C(F)(F)C(F)(F)C(F)(F)C(F)(F)C(F)(F)CO as the compound, how does the AC50 [1] read?
Answer: 18.3 µM (active)

Question: With CCCCCCCCn1sc(Cl)c(Cl)c1=O as the compound, how does the AC50 [1] read?
Answer: 9.92 µM (active)

Question: What about the outcome [2] of the same compound?
Answer: inactive

Question: With C[C@]12CC[C@H]3C(=CCc4cc(O)ccc43)[C@@H]1CCC2=O as the compound, how does the AC50 [3] read?
Answer: 0.0159 µM (active)

Question: And the AC50 [4]?
Answer: 0.0258 µM (active)

Question: What about the AC50 [5] of the same compound?
Answer: 0.0228 µM (active)

Question: And the outcome [6]?
Answer: inactive

Question: What about the outcome [7] of the same compound?
Answer: inactive

Question: And the outcome [8]?
Answer: inactive

Question: And the outcome [9]?
Answer: inactive

Question: And the outcome [10]?
Answer: inactive

Question: And the outcome [11]?
Answer: inactive

Question: What about the outcome [12] of the same compound?
Answer: inactive

Question: And the outcome [1]?
Answer: inactive

Question: What about the outcome [2] of the same compound?
Answer: inactive

Question: With NS(=O)(=O)C(F)(F)C(F)(F)C(F)(F)C(F)(F)C(F)(F)C(F)(F)F as the compound, how does the outcome [1] read?
Answer: inactive

Question: For CCCCCCCCCCCCC[N+](C)(C)Cc1ccccc1, which AC50 [1] is on record?
Answer: 11.2 µM (active)

Question: What about the outcome [2] of the same compound?
Answer: inactive

Question: With OCC(F)(F)C(F)(F)C(F)(F)C(F)(F)C(F)(F)C(F)(F)CO as the compound, how does the outcome [1] read?
Answer: inactive

Question: With FC(F)(F)C(F)(F)C(F)(F)C(F)(F)C(F)(F)C(F)(F)C(F)(F)CCI as the compound, how does the AC50 [1] read?
Answer: 3.31 µM (active)

Question: What does the source list for COCCOCCC[Si](C)(O[Si](C)(C)C)O[Si](C)(C)C?
Answer: AC50 [1]: 19.4 µM (active); outcome [2]: inactive

Question: For O=C1C=CC(=O)N1c1ccccc1, which AC50 [1] is on record?
Answer: 9.92 µM (active)

Question: And the AC50 [2]?
Answer: 81.6 µM (active)

Question: For O=C(F)C1(F)C(F)(F)C(F)(F)C(F)(F)C(F)(F)C1(F)F, which outcome [1] is on record?
Answer: inactive
